miR122 inh = activators of miR-122 sensor in Huh7 cells. Huh7 psiCHECK-miR122 Renilla luciferase sensor, 48 h. activation, % at 12.5 µM. 0.14% of 340,000 active;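 active = mean activation of 30% or more, with every replicate also reaching 30%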;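 also: 0% = median of neutral control wells and 100% = median of positive control wells; higher luciferase signal means stronger suppression of miR-122 activity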
The depositor's hits bear a star. The full list was thinned out, with hits kept by preference.

SMILES	miR122 inh
C[C@H](CO)N1C[C@H](C)[C@@H](CN(C)Cc2ccc(C(=O)O)cc2)Oc2ncc(-c3ccc(F)cc3)cc2C1=O	4
C[C@H]1CN([C@@H](C)CO)C(=O)c2cc(-c3cccc(F)c3)cnc2O[C@H]1CN(C)Cc1cncnc1	4
C[C@@H]1CN([C@H](C)CO)C(=O)c2cc(-c3cncnc3)cnc2O[C@@H]1CN(C)Cc1cncnc1	-10
CO[C@@H]1CN(C)C(=O)c2ccc(NC(=O)c3cc(C)on3)cc2OC[C@@H](C)N(S(=O)(=O)c2ccccc2)C[C@H]1C	1
C[C@H](CO)N1C[C@H](C)[C@H](CN(C)C(=O)C2CC2)Oc2ncc(C#Cc3cccc(F)c3)cc2C1=O	-13
Cc1ccc(C(=O)N/N=C\c2ccc[nH]2)cc1[N+](=O)[O-]	69*
COc1ccccc1S(=O)(=O)N(C)C[C@H]1Oc2cc(/C=C/c3ccccc3)ccc2S(=O)(=O)N([C@@H](C)CO)C[C@@H]1C	-34
COc1cccc(NC(=O)N(C)C[C@@H]2Oc3ncc(C#Cc4cccnc4)cc3C(=O)N([C@H](C)CO)C[C@@H]2C)c1	3
C[C@@H]1CN([C@@H](C)CO)S(=O)(=O)c2ccc(C#Cc3ccccc3)cc2O[C@H]1CN(C)C(=O)Nc1ccc2c(c1)OCO2	-9
COc1ccc(/C=C/C(=O)c2ccc[nH]2)c(OC)c1OC	32*
C[C@@H]1CN([C@H](C)CO)C(=O)c2cc(-c3cccc(F)c3)cnc2O[C@H]1CN(C)Cc1ccncc1	5
COc1ccc(C#Cc2ccc([C@H]3[C@H](CO)N4CCCCN(C(=O)Nc5ccccc5)C[C@@H]34)cc2)cc1	35*
C[C@H]1CN([C@@H](C)CO)C(=O)c2cc(NC(=O)NC3CCCCC3)ccc2O[C@@H]1CN(C)C(=O)Nc1ccccc1	-93
CCC(=O)Nc1ccc2c(c1)OC[C@H](C)N(C(=O)CN1CCOCC1)C[C@H](C)[C@H](OC)CN(C)C2=O	4
C[C@@H]1CN([C@@H](C)CO)C(=O)Cc2cc(NC(=O)Nc3cccc4ccccc34)ccc2O[C@@H]1CN(C)C(=O)NC1CCCCC1	-167
C[C@H](CO)N1C[C@H](C)[C@@H](CN(C)CC2CCOCC2)Oc2ncc(-c3ccc(C#N)cc3)cc2C1=O	-4
CN(C[C@H]1N[C@@H](CO)[C@H]1c1ccc(-c2ccccc2)cc1)C(=O)C1CCC1	42*
C[C@H]1CN([C@@H](C)CO)C(=O)c2cc(Br)cnc2O[C@H]1CN(C)CC1CCOCC1	12
C[C@@H]1CN([C@@H](C)CO)C(=O)c2cc(-c3cccc(F)c3)cnc2O[C@@H]1CN(C)C(=O)Nc1ccccc1F	-9
C[C@H](CO)N1C[C@H](C)[C@H](CN(C)C(=O)c2cccnc2)Oc2ncc(/C=C/c3ccccc3)cc2C1=O	-6
C[C@H](CO)N1C[C@H](C)[C@@H](CN(C)Cc2ccc3c(c2)OCO3)Oc2c(NC(=O)C3CC3)cccc2C1=O	-92
C[C@@H]1CN([C@H](C)CO)C(=O)c2cc(-c3cncnc3)cnc2O[C@H]1CN(C)Cc1ccncc1	2
CC(C)C#Cc1ccc2c(c1)O[C@H](CN(C)C(=O)CN(C)C)[C@@H](C)CN([C@@H](C)CO)S2(=O)=O	-12
COc1ccccc1C#Cc1ccc2c(c1)O[C@H](CN(C)Cc1ccncc1)[C@@H](C)CN([C@H](C)CO)S2(=O)=O	2
C[C@@H]1CN([C@H](C)CO)S(=O)(=O)c2ccc(C3=CCCCC3)cc2O[C@@H]1CN(C)S(C)(=O)=O	-25
SMILES	miR122 inh
Cc1ccc(S(=O)(=O)NCCC(C)C)cc1[N+](=O)[O-]	-232
CCCC(=O)Nc1ccc2c(c1)C(=O)N(C)C[C@H](OC)[C@H](C)CN(CCC)[C@H](C)CO2	0
C[C@H]1CN([C@@H](C)CO)C(=O)c2cc(-c3cccnc3)cnc2O[C@@H]1CN(C)Cc1ccc(Oc2ccccc2)cc1	6
COc1ccc(NC(=O)N2CCCCN3[C@@H](CO)[C@H](c4ccc(C#CCC(C)C)cc4)[C@@H]3C2)cc1	33*
C[C@@H](O)C#Cc1ccc2c(c1)O[C@@H](CN(C)C(=O)Cc1ccccn1)[C@@H](C)CN([C@@H](C)CO)S2(=O)=O	3
C[C@H]1CN([C@@H](C)CO)S(=O)(=O)c2ccc(C#CC(C)(C)O)cc2O[C@@H]1CN(C)CC1CC1	3
C[C@H]1CN([C@@H](C)CO)S(=O)(=O)c2ccc(C3=CCCCC3)cc2O[C@H]1CN(C)C(=O)CC1CC1	7
CCN(CC)CCOc1cccc(C(C)C)c1	36*
CCN(C[C@H]1[C@H](c2ccccc2)[C@@H](CO)N1C(=O)C1CC1)C(=O)NC1CCCC1	36*
C[C@H](O)C#Cc1ccc2c(c1)O[C@@H](CN(C)C)[C@@H](C)CN([C@@H](C)CO)S2(=O)=O	0
C[C@H]1CN([C@@H](C)CO)S(=O)(=O)c2ccc(-c3ccccc3)cc2O[C@H]1CN(C)Cc1cncnc1	1
COc1cccc(C(=O)N2C[C@H]3[C@@H](c4ccccc42)[C@@H](CO)N3C(=O)c2ccc(F)cc2)c1	-229
CCCNC(=O)N(C)C[C@@H]1Oc2cc(C#Cc3cccc(F)c3)ccc2S(=O)(=O)N([C@H](C)CO)C[C@@H]1C	-5
C[C@H](CO)N1C[C@H](C)[C@H](CN(C)C(=O)NC2CCCCC2)Oc2ncc(-c3cccc(C(F)(F)F)c3)cc2C1=O	33*
Cc1cc2[nH]c3c4ccccc4nc(C)c3c2cc1C	72*
C[C@@H]1CN([C@@H](C)CO)C(=O)c2cc(-c3cccc(F)c3)cnc2O[C@H]1CN(C)Cc1cncnc1	2
CO[C@H]1CN(C)C(=O)c2cc(NC(=O)c3nc4ccccc4s3)ccc2OC[C@@H](C)N(Cc2ccncc2)C[C@H]1C	-2
C[C@@H]1CN([C@@H](C)CO)S(=O)(=O)c2ccc(C#Cc3ccc(F)cc3)cc2O[C@H]1CN(C)S(=O)(=O)c1cn(C)cn1	-3
CO[C@@H]1CN(C)C(=O)c2ccc(NC(=O)Nc3ccc(Cl)cc3)cc2OC[C@H](C)N(C)C[C@H]1C	-4
C[C@H]1CN([C@@H](C)CO)S(=O)(=O)c2ccc(C#Cc3cccnc3)cc2O[C@H]1CN(C)C(=O)C1CC1	-6
C[C@H](CO)N1C[C@H](C)[C@@H](CN(C)S(=O)(=O)c2ccc(F)cc2)Oc2ncc(/C=C/c3ccccc3)cc2C1=O	0
COc1ccccc1S(=O)(=O)Nc1cccc(S(=O)(=O)N2CCCC2)c1	-77
C[C@H](CO)N1C[C@H](C)[C@@H](CN(C)CC2CCOCC2)Oc2ncc(C#Cc3ccccn3)cc2C1=O	5
COCC#Cc1cnc2c(c1)C(=O)N([C@H](C)CO)C[C@@H](C)[C@H](CN(C)C(=O)Cc1ccccc1)O2	-10
C[C@H]1CN([C@@H](C)CO)C(=O)c2cc(C#Cc3ccc(F)cc3)cnc2O[C@H]1CN(C)CC1CCOCC1	8
COc1ccccc1CNc1nc(NCC2CC2)nc2ccsc12	43*
COCC(=O)N(C)C[C@H]1Oc2ncc(C#Cc3ccccc3OC)cc2C(=O)N([C@H](C)CO)C[C@@H]1C	4
C[C@@H]1CN([C@@H](C)CO)C(=O)c2cc(Br)cnc2O[C@@H]1CN(C)CC1CCOCC1	6
C[C@@H]1CN([C@H](C)CO)S(=O)(=O)c2ccc(-c3cccc(C#N)c3)cc2O[C@H]1CN(C)Cc1ccccn1	-5
